For some of these results: Measured potencies and affinities stand elsewhere. Activity calls are given as the source filed them.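 The calls were made as follows, unless noted: active = compound raising the membrane signal above positive-control mean plus 3 SD in both repeats, and a primary screen hit; inactive = the rest.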
Columns and labels:
[1] = test system: TRPC4 beta (transient receptor potential cation channel C4), mouse; test: TRPC4 cation channel opening, retest – cell-based, Fluo4 calcium, HEK293 TRPC4beta/mu-opioid, duplicates, 10 µM, confirmation (AID 2426;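 active = fluorescence ratio normalized to control raised more than 50% in primary screen plus both repeat runs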;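 also: percent rise of integrated ratio over buffer wells lacking compound which define 0%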); settings: Fluo4 calcium fluorescence, at 10 µM; stronger effect = higher value
[2] = test system: transient receptor potential cation channel C4 beta (TRPC4), mouse; test: TRPC4 cation channel opening, second retest – cell-based, second round, Fluo4, HEK293 TRPC4beta/mu-opioid, 1 µM, confirmation (AID 2461;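 active = primary screen active and over 50% activation in each of two duplicate runs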;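 as to activation: 0% = wells without test compound as baseline of integrated fluorescence ratio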); settings: Fluo4 calcium fluorescence, at 1 µM; stronger effect = higher value
[3] = test system: TRPC4 (transient receptor potential cation channel C4 beta), mouse; test: potentiation of DAMGO EC20 TRPC4 response – cell-based, second round, Fluo-4, HEK293 TRPC4beta/mu-opioid, 1 µM, confirmation (AID 2554;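 active = primary screen hit whose fluorescence ratio, in both repeats, exceeds the weak agonist control mean by 3 SD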); settings: DAMGO EC20, Fluo-4 calcium flux, at 1 µM; stronger effect = higher value
[4] = test system: TRPC4 beta (transient receptor potential cation channel C4), mouse; test: potentiation of DAMGO EC20 TRPC4 response – cell-based, Fluo-4, HEK293 TRPC4beta/mu-opioid, confirmation (AID 2555;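 active = primary screen hit whose calcium fluorescence ratio, in both repeats, exceeds the weak agonist control mean by 3 SD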); settings: DAMGO EC20, Fluo-4 calcium flux, at 10 µM; stronger effect = higher value
[5] = molecular target: Short transient receptor potential channel 4 (Mus musculus) (UniProt Q9QUQ5); test: blockers of DAMGO-evoked TRPC4 calcium flux – cell-based, Fluo4, HEK293 TRPC4beta/mu-opioid, confirmation (AID 2636;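 active = calcium signal cut by more than 3 SD below the full-agonist control yet still positive, in both repeats and the earlier primary screen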); settings: at 10 µM; stronger effect = higher value
Short transient receptor potential channel 4 (Mus musculus), sequence (Q9QUQ5 whole entry, looked up): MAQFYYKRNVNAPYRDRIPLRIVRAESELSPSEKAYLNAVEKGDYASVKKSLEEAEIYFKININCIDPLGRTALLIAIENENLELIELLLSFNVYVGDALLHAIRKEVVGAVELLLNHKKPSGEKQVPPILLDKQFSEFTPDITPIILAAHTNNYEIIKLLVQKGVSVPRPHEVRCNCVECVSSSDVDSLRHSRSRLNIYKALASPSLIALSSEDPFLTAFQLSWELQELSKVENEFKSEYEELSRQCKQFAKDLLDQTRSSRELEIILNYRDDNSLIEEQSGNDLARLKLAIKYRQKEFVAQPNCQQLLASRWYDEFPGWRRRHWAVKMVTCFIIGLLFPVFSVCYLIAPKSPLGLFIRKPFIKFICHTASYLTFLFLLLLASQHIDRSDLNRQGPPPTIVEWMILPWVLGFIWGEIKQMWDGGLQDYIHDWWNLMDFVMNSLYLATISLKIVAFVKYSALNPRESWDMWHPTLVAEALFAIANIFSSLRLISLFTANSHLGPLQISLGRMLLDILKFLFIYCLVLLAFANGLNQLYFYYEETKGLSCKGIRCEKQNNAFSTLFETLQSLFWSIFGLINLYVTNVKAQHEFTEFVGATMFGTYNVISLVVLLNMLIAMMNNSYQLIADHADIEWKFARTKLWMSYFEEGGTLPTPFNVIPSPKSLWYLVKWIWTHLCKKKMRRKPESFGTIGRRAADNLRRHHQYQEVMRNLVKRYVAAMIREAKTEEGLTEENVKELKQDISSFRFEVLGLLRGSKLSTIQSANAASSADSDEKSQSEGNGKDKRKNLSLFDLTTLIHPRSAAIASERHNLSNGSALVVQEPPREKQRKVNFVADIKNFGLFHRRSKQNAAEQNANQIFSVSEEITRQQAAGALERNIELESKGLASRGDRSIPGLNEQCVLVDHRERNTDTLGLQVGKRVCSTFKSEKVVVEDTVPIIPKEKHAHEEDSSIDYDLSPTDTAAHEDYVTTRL

[6] = molecular target: Short transient receptor potential channel 4 (Mus musculus) (UniProt Q9QUQ5); test: blockers of DAMGO-evoked TRPC4 calcium flux – cell-based, second round, Fluo4, HEK293 TRPC4beta/mu-opioid, 1 µM, confirmation (AID 2637;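 active = calcium signal ratio cut to more than 3 SD under the fully stimulated control mean yet still positive, in both repeats and the primary screen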); settings: at 1 µM; stronger effect = higher value
[7] = molecular target: Short transient receptor potential channel 4 (Mus musculus) (UniProt Q9QUQ5); test: potentiation of DAMGO-evoked TRPC4 calcium signal – cell-based, HEK293 TRPC4/mu-opioid, Fluo-4 calcium, EC20 DAMGO, dose response (AID 434941;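 active = earlier screen potentiator hit that boosts the TRPC4 ion channel at some dose, with a dose response; inactive = no potentiation, no dose response, or not a prior hit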;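 also: calcium entry triggered by an EC20 dose of DAMGO at the co-expressed mu-opioid receptor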)
[8] = molecular target: Short transient receptor potential channel 4 (Mus musculus) (UniProt Q9QUQ5); test: block of DAMGO-driven TRPC4 calcium entry – cell-based, HEK293 TRPC4/mu-opioid, Fluo-4 calcium, dose response (AID 434942;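 active = primary screen inhibitor hit that blocks the TRPC4 channel at some tested dose, yielding a dose curve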)
[9] = molecular target: Short transient receptor potential channel 6 (Mus musculus) (UniProt Q61143); test: TRPC6 blockade by TRPC4 inhibitor hits – cell-based, HEK293, membrane potential dye, duplicate, selectivity assay for TRPC4 inhibitor project, confirmation (AID 434948;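 active = active in primary screen and both duplicates, each dropping signal beyond three positive-control SD with fluorescence still positive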); settings: HEK293 TRPC6, membrane potential dye fluorescence, at 10 µM, stimulated with maximal-effect acetylcholine; stronger effect = higher value
Short transient receptor potential channel 6 (Mus musculus), sequence (Q61143 whole entry, looked up): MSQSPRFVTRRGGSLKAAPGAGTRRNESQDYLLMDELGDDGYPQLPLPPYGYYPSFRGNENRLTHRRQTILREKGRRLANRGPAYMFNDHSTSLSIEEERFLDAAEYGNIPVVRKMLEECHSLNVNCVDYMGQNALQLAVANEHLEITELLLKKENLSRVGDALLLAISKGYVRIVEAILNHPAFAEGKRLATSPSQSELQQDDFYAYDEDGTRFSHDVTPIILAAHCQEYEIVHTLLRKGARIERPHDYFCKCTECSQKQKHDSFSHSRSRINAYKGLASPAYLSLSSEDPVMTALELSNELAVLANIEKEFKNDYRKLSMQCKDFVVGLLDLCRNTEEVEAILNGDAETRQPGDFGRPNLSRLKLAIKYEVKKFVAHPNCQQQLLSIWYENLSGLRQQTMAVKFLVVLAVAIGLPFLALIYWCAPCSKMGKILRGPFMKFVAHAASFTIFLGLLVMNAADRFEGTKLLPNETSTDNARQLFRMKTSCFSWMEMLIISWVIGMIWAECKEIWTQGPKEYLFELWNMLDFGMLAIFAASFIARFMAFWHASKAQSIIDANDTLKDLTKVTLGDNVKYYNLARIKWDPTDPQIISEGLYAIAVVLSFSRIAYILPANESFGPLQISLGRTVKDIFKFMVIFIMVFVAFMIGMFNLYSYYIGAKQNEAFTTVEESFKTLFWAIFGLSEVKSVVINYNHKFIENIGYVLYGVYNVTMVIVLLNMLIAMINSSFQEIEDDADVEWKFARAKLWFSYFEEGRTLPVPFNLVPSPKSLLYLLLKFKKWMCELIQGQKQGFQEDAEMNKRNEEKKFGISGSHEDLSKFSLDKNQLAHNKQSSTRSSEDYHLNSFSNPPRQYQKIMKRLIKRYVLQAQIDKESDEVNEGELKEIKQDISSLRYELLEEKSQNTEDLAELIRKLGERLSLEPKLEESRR

[10] = molecular target: Short transient receptor potential channel 6 (Mus musculus) (UniProt Q61143); test: TRPC6 opening by TRPC4 activator hits – cell-based, HEK293, membrane potential dye, duplicate, selectivity assay for TRPC4 activator project, confirmation (AID 434950;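 active = membrane potential signal rise above negative control mean plus 3 SD in both duplicates, also active in the earlier TRPC4 screen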;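 as to activation: 0% = buffer only wells and 100% = acetylcholine maximal-effect wells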); settings: HEK293 TRPC6, membrane potential fluorescence, at 10 µM; activation: stronger effect = higher value; outcome: activation
[11] = molecular target: Short transient receptor potential channel 6 (Mus musculus) (UniProt Q61143); test: positive modulators of mouse TRPC6 channel – HEK293 cells, membrane potential dye, duplicate, selectivity assay for TRPC4 potentiator project, confirmation (AID 434952); settings: HEK293 TRPC6, membrane potential dye fluorescence, at 10 µM, maximal acetylcholine added after compound; stronger effect = higher value
[12] = molecular target: Short transient receptor potential channel 4 (Mus musculus) (UniProt Q9QUQ5); test: calcium flux activators in TRPC4/5HT1a cells, counter-screen for TRPC4 activator project, cell-based, second counter screen, HEK293 TRPC4/5HT1a, Fluo-4 (AID 434977;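 active = calcium signal rise above buffer-control mean plus 5 SD in both duplicates, and also a hit in the primary screen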;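 as to activation: plate controls were assay buffer for no effect and maximal serotonin response for full effect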); settings: Fluo-4 calcium flux, at 10 µM; stronger effect = higher value
[13] = serotonin-gated TRPC4 signal block – cell-based, second counter screen, HEK293 TRPC4/5HT1a, Fluo-4, counter-screen for TRPC4 inhibitor project, confirmation (AID 434978;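 active = primary screen active whose calcium signal fell more than 3 SD beyond the full-serotonin control mean in both duplicate plates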;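 also: serotonin given first at submaximal then at maximal dose after compound preincubation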); settings: Fluo-4 calcium flux, at 10 µM, serotonin added to trigger calcium flux; stronger effect = higher value
[14] = test system: TRPC4 (mouse), co-expressed with 5HT1a in HEK293; test: enhancement of serotonin-evoked TRPC4 response – cell-based, second counter screen, HEK293 TRPC4/5HT1a, Fluo-4, counter-screen for TRPC4 potentiator project, confirmation (AID 434979;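 active = signal rise over 3 SD above mean of control wells given weak agonist, in both repeats and first screen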); settings: Fluo-4 calcium flux, at 10 µM, serotonin added at its EC20 dose; stronger effect = higher value
[15] = nonspecific calcium rise without TRPC4 – cell-based, HEK293 mu-opioid receptor line, counter-screen for TRPC4 activator project, confirmation (AID 449723;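 active = hit in primary screen, with calcium signal over 5 SD above buffer well mean in both duplicates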;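 also: counter screen cells carry the mu-opioid receptor alone and lack TRPC4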); settings: HEK293 mu-opioid cells, Fluo-4 calcium fluorescence, at 10 µM; stronger effect = higher value
[16] = nonspecific potentiation of DAMGO calcium response – cell-based, HEK293 mu-opioid receptor line, counter-screen for TRPC4 allosteric potentiator project, confirmation (AID 449724;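 active = calcium signal rise more than 3 SD above the low-dose agonist control mean, in both duplicate plates and the primary screen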); settings: HEK293 mu-opioid receptor cells, Fluo-4 calcium flux, at 10 µM, compound added before EC20 DAMGO stimulus; stronger effect = higher value

Cc1ccc(-n2cc(CNC(C)c3cnn(C)c3C)c(-c3ccc(F)cc3)n2)cc1 (stereo not drawn)
active: activation [1] 195% | activation [2] 86% | activation [10] 30.5%
inactive: outcome [3] | outcome [4] | outcome [5] | outcome [6] | outcome [7] | outcome [8] | outcome [9] | outcome [11] | outcome [12] | outcome [13] | outcome [14] | outcome [15] | outcome [16]

COc1ccc(C(=O)C2CCCN(Cc3ccc(Sc4nncn4C)o3)C2)cc1F (stereo not drawn)
inactive: outcome [3] | outcome [4] | outcome [5] | outcome [6] | outcome [7] | outcome [8] | outcome [9] | outcome [11] | outcome [13] | outcome [14] | outcome [15] | outcome [16]
active: activation [1] 164% | activation [2] 87% | activation [10] 36% | activation [12] 9.87%

O=C(NCc1ccccc1)C1=C[C@H](c2ccccc2)C[C@H](OCc2ccc(CO)cc2)O1
inactive: outcome [2] | outcome [3] | outcome [4] | outcome [5] | outcome [6] | outcome [7] | outcome [8] | outcome [9] | outcome [11] | outcome [13] | outcome [14] | outcome [15] | outcome [16]
active: activation [1] 300% | activation [10] 27% | activation [12] 178%

Cc1ccccc1C(=O)NNC(=S)NC(=O)c1cccs1
inactive: outcome [2] | outcome [3] | outcome [4] | outcome [5] | outcome [6] | outcome [7] | outcome [8] | outcome [9] | outcome [10] | outcome [11] | outcome [13] | outcome [14] | outcome [16]
active: activation [1] 139% | activation [12] 109% | activation [15] 30.1%

O=C(CC1C(=O)NCCN1Cc1ccccc1C(F)(F)F)NCCc1ccccn1 (stereo not drawn)
inactive: outcome [2] | outcome [3] | outcome [4] | outcome [5] | outcome [6] | outcome [7] | outcome [8] | outcome [9] | outcome [10] | outcome [11] | outcome [13] | outcome [14] | outcome [15] | outcome [16]
active: activation [1] 106% | activation [12] 26.7%

Clc1ccc2nc(N3CCNCC3)nc(-c3ccccc3)c2c1
active: activation [1] 74% | activation [12] 26.8% | activation [15] 12.1%
inactive: outcome [2] | outcome [3] | outcome [4] | outcome [5] | outcome [6] | outcome [7] | outcome [8] | outcome [9] | outcome [10] | outcome [11] | outcome [13] | outcome [14] | outcome [16]

O=C1c2ccccc2S(=O)(=O)c2cc(C(=O)N(c3ccccn3)c3ccccn3)ccc21
inactive: outcome [2] | outcome [3] | outcome [4] | outcome [5] | outcome [6] | outcome [7] | outcome [8] | outcome [9] | outcome [10] | outcome [11] | outcome [13] | outcome [14] | outcome [16]
active: activation [1] 107% | activation [12] 99.8% | activation [15] 25.6%

CCCCN(CC)CCCNC(=O)Cn1nc(Cc2cccnc2)c2ccccc2c1=O
inactive: outcome [2] | outcome [3] | outcome [4] | outcome [5] | outcome [6] | outcome [7] | outcome [8] | outcome [9] | outcome [10] | outcome [11] | outcome [13] | outcome [14] | outcome [15] | outcome [16]
active: activation [1] 86% | activation [12] 28.3%

O=C(NCc1ccccc1)C1=C[C@@H](C2CCCCC2)C[C@@H](OCc2ccc(CO)cc2)O1
active: activation [1] 183% | activation [10] 30.5% | activation [12] 112%
inactive: outcome [2] | outcome [3] | outcome [4] | outcome [5] | outcome [6] | outcome [7] | outcome [8] | outcome [9] | outcome [11] | outcome [13] | outcome [14] | outcome [15] | outcome [16]

Cc1ccc(CNC(=O)C2CCCN(Cc3cnn(-c4ccccc4)c3-n3cccc3)C2)cc1 (stereo not drawn)
active: activation [1] 81% | activation [10] 46%
inactive: outcome [2] | outcome [3] | outcome [4] | outcome [5] | outcome [6] | outcome [7] | outcome [8] | outcome [9] | outcome [11] | outcome [12] | outcome [13] | outcome [14] | outcome [15] | outcome [16]

COc1cc(OC)c(OC)cc1CCC(C)NCCC(c1ccccc1)c1ccccc1 (stereo not drawn)
inactive: outcome [2] | outcome [3] | outcome [4] | outcome [5] | outcome [6] | outcome [7] | outcome [8] | outcome [9] | outcome [11] | outcome [13] | outcome [14] | outcome [16]
active: activation [1] 106% | activation [10] 28% | activation [12] 66.8% | activation [15] 11.2%

CCN1/C(=C\c2ccc3cc(C)ccc3[n+]2CC)Sc2cc(C)c(C)cc21
inactive: outcome [2] | outcome [3] | outcome [5] | outcome [6] | outcome [7] | outcome [8] | outcome [9] | outcome [10] | outcome [11] | outcome [13]
active: activation [1] 177% | potentiation [4] 59% | activation [12] 66.7% | potentiation [14] 41.7% | activation [15] 152% | activation [16] 1520%

COc1ccc(C(CNc2ncnc3sc(C)c(C)c23)N(C)C)cc1 (stereo not drawn)
active: activation [1] 227% | activation [2] 113%
inactive: outcome [3] | outcome [4] | outcome [5] | outcome [6] | outcome [7] | outcome [8] | outcome [9] | outcome [10] | outcome [11] | outcome [12] | outcome [13] | outcome [14] | outcome [15] | outcome [16]

Source: PubChem BioAssay
